Data from PubChem BioAssay AID1508600 (Functional Genomics Laboratory (NCATS/FGL), 2020).
In all, about 53,000 sequences went through this assay and about 3,700 (7%) were called active.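 The calls were made as follows: active = gene knockdowns whose robust z-score for IL-1 alpha signal is at least 2 or at most -2, so actives lie on both sides; inactive = the rest.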 The full list was thinned out, with actives kept by preference.

Assay: Components of the Cytosolic LPS Sensing Pathway: Gene Identification via Genome-wide siRNA Screen;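 also: robust z of the log signal after scaling to non-targeting control siRNA wells of the plate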
Conditions: RAW264.7 macrophages, IL-1a HTRF, actives lie on both sides, screened at 100 nM (by protocol), cells primed 5 h with Pam3CSK4 first
Procedure, shortened: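 Mouse macrophage line RAW264.7 is transfected with siRNA (100 nM final), grown 48h, primed with TLR ligand Pam3CSK4 5 h and given intracellular LipidA 24 h. IL-1a in supernatant is read by HTRF and viability by luminescence.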
With GGACACAUAAUGUCUACCUTT against Unc93a the z-score was -0.629 (inactive). For GGCACACAAUUUUCACUGATT against Pcdhb9, the z-score was 0.315 (inactive). In the case of GGAACAGUCUGAAAUACACTT against Usp18, the z-score is reported as -0.907 (inactive). For GCUGGUGGCAAUCAGAAAATT against Nppc, the z-score was 0.121 (inactive). In the case of GGUCUCAUUUCAAAUGGUUTT against Lonrf3, the z-score is reported as 0.63 (inactive). In the case of CCGUCACUUUUAACCAUGUTT against Speg, the z-score is reported as 4.19 (active). With GGGUGGAAAAUUUCAGUUUTT against Ube2f the z-score was -0.957 (inactive). With GGAGGAAAAGUAGGUUUGCTT against Peli1 the z-score was -0.531 (inactive). With GGGAGAACACAUCUACUGATT against Slamf6 the z-score was -1.17 (inactive). For GGCGAUUUACAACUUUGGATT against H2aw, the z-score was 0.0941 (inactive). In the case of GGUGGUUACCAUCUUACUUTT against Trhr, the z-score is reported as 0.532 (inactive). For GGAGGUCUGGAUUAACUGUTT against Cd163l1, the z-score was 2.2 (active). In the case of GGGAGGAACAUCACCUCAGTT against Vmn2r123, the z-score is reported as 0.327 (inactive). In the case of GGACUCUCAAUGAUGAAUATT against Map7d3, the z-score is reported as 1.85 (inactive). With GGCAAUUCUGAAGAAACCATT against Ogn the z-score was -2.23 (active). With GACUCUUGUCCCAAGUGUUTT against Bloc1s4 the z-score was 0.144 (inactive). In the case of GGGAUCAGAAAAGUUAACATT against Acaca, the z-score is reported as 0.785 (inactive). With GGAAUCCUCUGAAUAACCUTT against Vmn1r172 the z-score was -1.14 (inactive). For GGUGUACCAGCAUAGCUGUTT against Hps5, the z-score was 1.24 (inactive). For GGAACAAAGACUUCAAAGATT against Olfr323, the z-score was -0.249 (inactive). For GGUUGUGGUCUUUGUUCUGTT against Olfr923, the z-score was -1.11 (inactive). With GCAUGUUUUACAGUGUUCATT against Rxfp1 the z-score was 2.7 (active). In the case of GGGAAUUGAUGAAAGCUCUTT against Gigyf2, the z-score is reported as -0.369 (inactive). With GGCUUUUCACAAAACUGUUTT against Zfp120 the z-score was 1.07 (inactive). In the case of GGAAAGUACCCUAGGAGUUTT against 4921509C19Rik, the z-score is reported as -1.6 (inactive). In the case of CGUGAUGAGUGAAAAUGAUTT against Cd34, the z-score is reported as -2.12 (active). With GGGUUACCUCCUGACUGUUTT against Olfr930 the z-score was -1.9 (inactive). With GGUUCAGGUUCUUCUAAAATT against Cd109 the z-score was 1.42 (inactive). With GGCCCUCAAAAAUCACGAGTT against Ehd1 the z-score was 1.11 (inactive). With GGAUGAUUUAUGGUUACUGTT against Vmn1r80 the z-score was 2.01 (active). In the case of GCGCAUUGUGUUCUGGUCUTT against Zswim4, the z-score is reported as -1.55 (inactive). In the case of GGCUCUGGCUAAGUACUUGTT against Cenpb, the z-score is reported as -0.943 (inactive). With GGAAGCCCACUACAACAAUTT against Krt19 the z-score was -0.236 (inactive). For GGCUCUGUAUCGGAAGGCUTT against Zc3h7a, the z-score was 0.817 (inactive). With GCAAUAAUGGCAAUUACGGTT against Slc35f4 the z-score was 1.13 (inactive). In the case of CGGCUGUGUGCAUUUAAAGTT against Bmpr2, the z-score is reported as 0.616 (inactive). With GCUGGUGCAUUACUGAGGUTT against Olfr69 the z-score was 0.434 (inactive). For UUUAAGGAUCUCGUGCGAATT against Olfr809, the z-score was -0.12 (inactive). With GGAGACUCCAUACCAGUGUTT against Zfp329 the z-score was 1.78 (inactive). With GGAAAUUGGGACUCACAUCTT against Trappc13 the z-score was -0.0912 (inactive). In the case of GCCUUCUGGCAAGAAUCUUTT against Krtap9-3, the z-score is reported as 1.21 (inactive). In the case of GAGCUGGGAGGUUUCACAGTT against Tspo, the z-score is reported as -1.42 (inactive). In the case of GGCGACAGCUAAGUGUUGGTT against Gprc5a, the z-score is reported as -0.0528 (inactive). In the case of GUUACAAAACAUCGGUGGGTT against Vsig2, the z-score is reported as 1.06 (inactive). With GUACUUGAAACGAACUGGATT against B4galnt4 the z-score was -1.68 (inactive). For UGGUUGUAUUAUUCUGUUGTT against Defb38, the z-score was 0.188 (inactive). For GGUGUUGGCUCACAACCAATT against Fam234b, the z-score was -1.67 (inactive). In the case of GGAGCAUUAUAUCAAUCCUTT against Zfp111, the z-score is reported as 2.16 (active). In the case of CCAGAGCCCAAGCCAAGUUTT against Nanos3, the z-score is reported as 0.639 (inactive). For GGUGUCCAGUUCAUCCAGGTT against Vxn, the z-score was 1.15 (inactive). With GGACAUCGAGCUUCAGAUCTT against Dnm1l the z-score was 2.68 (active). In the case of GGACUUUGUGGAGAAUGUCTT against Cyp1a2, the z-score is reported as -0.876 (inactive). In the case of GGGAAUGGCUUGAUUCUGUTT against Olfr609, the z-score is reported as 0.514 (inactive). In the case of CGUGUCUGAAGGACUACAATT against 1700052K11Rik, the z-score is reported as 0.0454 (inactive). With GCUAUAUAAUGCUUAUGUGTT against Tpr the z-score was -0.501 (inactive). For GGAACACAUUACCUCAAUUTT against Lipt2, the z-score was -0.705 (inactive). With GGAUUCAAAGCUUCCUUUATT against Eras the z-score was 0.115 (inactive). With CGCUACGACUAGAGUUUGCTT against Rbpms the z-score was 2.36 (active). With GGAGCUCCUGAACAGGAUCTT against Gpr26 the z-score was 2.13 (active). For GGUCCCAGACUGAGUGAAATT against Epo, the z-score was -0.302 (inactive). For AGGACUAGGGAUCCUAAUUTT against Ubl5, the z-score was -0.74 (inactive). In the case of GGUACACUGGUAUACGUAUTT against Samd9l, the z-score is reported as -1.45 (inactive). With AUAGUGGAACCCUUUGUACTT against Olfr1195 the z-score was -0.832 (inactive). With GGAGAUUGGGAUCAAAGCCTT against Mthfd1 the z-score was -1.56 (inactive). With AUUGCAUUGUAUUCACUUGTT against Psg22 the z-score was 0.777 (inactive). With CGGUGGAAUUCGUUAGAAGTT against Ireb2 the z-score was -0.183 (inactive). In the case of CCCUUGCUUGCUAAGAUUUTT against Scyl3, the z-score is reported as -0.684 (inactive). In the case of GCUGACCUUCAUUCAUAUATT against Vmn1r27, the z-score is reported as -2.06 (active). For CCCUAAUGAAUGGUCUCAUTT against Tmem74, the z-score was -0.176 (inactive). For GGUUUGUGACAUUAUCUGCTT against Wrnip1, the z-score was 2.36 (active). For GCCACGGCCAGUAAAACAUTT against Cdcp1, the z-score was 0.335 (inactive). With GGAUGUCCUUGACUUUAAATT against Atp6v0a4 the z-score was 0.704 (inactive). In the case of GGACCAGCUGAAGAUGGGATT against Pced1b, the z-score is reported as -1.1 (inactive). With “GGUUUUACAUUCUGUGUUUTT against Spata9” the z-score was -0.898 (inactive). With GGAACAUUCUAGAAUCUGUTT against Rps6kb2 the z-score was 0.986 (inactive). In the case of GCAGGAAUUCUUGAAUUAUTT against Ly75, the z-score is reported as 2.66 (active). For GGAUGUCAAGGACACAGUATT against Olfr73, the z-score was -1.04 (inactive). In the case of GGGUUUUCUUGUGUGAAAATT against Pomp, the z-score is reported as -2.93 (active). For GCUGUAAGCUACCGUCUGUTT against Panx2, the z-score was 1.54 (inactive). In the case of CGGAGUAAACAAUACAGUCTT against Gnmt, the z-score is reported as 2.26 (active). For GGCCAUUCUUUGUCACCCATT against Os9, the z-score was -2.87 (active). For GGACUCCUAAUGAAUAAUCTT against Wee2, the z-score was 2.06 (active). For GCUGAAAUAUGUGAGAGCATT against Sdcbp, the z-score was 0.016 (inactive). For “CCGGAAACUUCCUACGUGUTT against Cbln1”, the z-score was -0.424 (inactive). With GGUCGUGCAUGACAACUAUTT against Itk the z-score was 2.62 (active). In the case of GGUUUCCAUGGUAACGUGGTT against Tns1, the z-score is reported as 2.24 (active). With GGGAACUCGAACAAGAAUUTT against Six1 the z-score was 1.11 (inactive). With GGAAAAAUGACUGAUCUCUTT against Unc5c the z-score was -0.0354 (inactive). In the case of GGGAUGUCUUCCUAUACAGTT against Cope, the z-score is reported as -2.78 (active). For GGGUUCAUAUGUUUUGGAUTT against C130050O18Rik, the z-score was 1.38 (inactive). For GCUUGUUUACAUCGGACUUTT against Samt2, the z-score was 0.9 (inactive). In the case of GGAUUUAUUUCCGAUUCGATT against Nalcn, the z-score is reported as -0.0152 (inactive). For CCAGCUUGUUACUAAGUAATT against Mgat3, the z-score was -0.227 (inactive). In the case of GGACUUCAACAAGACCAUCTT against Proser2, the z-score is reported as 1.55 (inactive). In the case of GGAGAGCUUGUUCAAGUGCTT against Zxdc, the z-score is reported as -0.86 (inactive). For GGAGAAGCUAAGAAACGAGTT against Acyp2, the z-score was -0.696 (inactive). For GGUGACACACUAGUAGACUTT against Sclt1, the z-score was 3.47 (active). For “GGAAUUGUCAGGUCUUGAATT against Tmem174”, the z-score was -0.311 (inactive). For GCAUCCUUCACUCAAAUAUTT against Aspa, the z-score was 3.17 (active). With “GGGAGAGAGAAAAAGAAAATT against Park7” the z-score was 0.94 (inactive). For GCUAACUGAGCUGCCGGAATT against Lrrn3, the z-score was 0.264 (inactive). With GGUGUUUUCUGUGUAACCATT against Tlx1 the z-score was -0.843 (inactive). For CCCAUCAGACUUUGACCGUTT against Lbh, the z-score was -1.45 (inactive). For GUUACCUCAGUGUUAUACUTT against Olfr45, the z-score was 1.7 (inactive). With CGGGCAUGAUGAAUCGAUGTT against Ldhd the z-score was 1.83 (inactive). With GGACUCAAAACCAUUUACATT against Dram1 the z-score was -1.13 (inactive). For GCUUUUAAAGCAUGGGCAGTT against Alb, the z-score was 2.44 (active). For GCUCUGCUAACUUACAUCUTT against Mtmr11, the z-score was 1.75 (inactive).
